{"source": "paper PMC11062922", "about": "(Nature Chemical Biology, 2023)", "key": {"CDC7": {"system": "CDC7", "set-up": "species or system human, MV4-11 + K-562 + COLO205 + SK-N-BE2 + OVCAR-8", "conditions": "read-out: apparent Kd; compound concentrations: 100 nM and 1000 nM (sheet 'Samples'), CATDS: 9.1392533314382199E-2; n = 1"}, "CDKL5": {"system": "CDKL5", "set-up": "species or system human, MV4-11 + K-562 + COLO205 + SK-N-BE2 + OVCAR-8", "conditions": "read-out: apparent Kd, n = 1"}, "CLK1": {"system": "CLK1", "set-up": "species or system human, MV4-11 + K-562 + COLO205 + SK-N-BE2 + OVCAR-8", "conditions": "read-out: apparent Kd, n = 1"}, "CLK4": {"system": "CLK4", "set-up": "species or system human, MV4-11 + K-562 + COLO205 + SK-N-BE2 + OVCAR-8", "conditions": "read-out: apparent Kd, n = 1"}, "CSNK2A1;CSNK2A3": {"system": "CSNK2A1;CSNK2A3", "set-up": "species or system human, MV4-11 + K-562 + COLO205 + SK-N-BE2 + OVCAR-8", "conditions": "read-out: apparent Kd, n = 1"}, "CSNK2A2": {"system": "CSNK2A2", "set-up": "species or system human, MV4-11 + K-562 + COLO205 + SK-N-BE2 + OVCAR-8", "conditions": "read-out: apparent Kd, n = 1"}, "DYRK1A": {"system": "DYRK1A", "set-up": "species or system human, MV4-11 + K-562 + COLO205 + SK-N-BE2 + OVCAR-8", "conditions": "read-out: apparent Kd, n = 1"}, "CDC42": {"system": "CDC42", "set-up": "species or system human, MV4-11 + K-562 + COLO205 + SK-N-BE2 + OVCAR-8", "conditions": "read-out: apparent Kd, n = 1"}, "DJA1": {"system": "T1, DJA1", "T1 construct": "gene DNAJA1", "set-up": "species or system human, MV4-11 + K-562 + COLO205 + SK-N-BE2 + OVCAR-8", "conditions": "read-out: apparent Kd; compound concentrations:100 nM and 1000 nM (sheet 'Samples'); n = 1"}, "PRKCQ": {"system": "PRKCQ", "set-up": "species or system human, MV4-11 + K-562 + COLO205 + SK-N-BE2 + OVCAR-8", "conditions": "read-out: apparent Kd; compound concentrations:100 nM and 1000 nM (sheet 'Samples'); n = 1"}, "FLT3": {"system": "FLT3", "set-up": "species or system human, MV4-11 + K-562 + COLO205 + SK-N-BE2 + OVCAR-8", "conditions": "read-out: apparent Kd; compound concentrations:100 nM and 1000 nM (sheet 'Samples'); n = 1"}, "GSK3A": {"system": "GSK3A", "set-up": "species or system human, MV4-11 + K-562 + COLO205 + SK-N-BE2 + OVCAR-8", "conditions": "read-out: apparent Kd, n = 1"}, "LIMK2": {"system": "LIMK2", "set-up": "species or system human, MV4-11 + K-562 + COLO205 + SK-N-BE2 + OVCAR-8", "conditions": "read-out: apparent Kd; compound concentrations:100 nM and 1000 nM (sheet 'Samples'); n = 1"}, "GSK3B": {"system": "GSK3B", "set-up": "species or system human, MV4-11 + K-562 + COLO205 + SK-N-BE2 + OVCAR-8", "conditions": "read-out: apparent Kd, n = 1"}, "CDK16": {"system": "CDK16", "set-up": "species or system human, MV4-11 + K-562 + COLO205 + SK-N-BE2 + OVCAR-8", "conditions": "read-out: apparent Kd; compound concentrations:100 nM and 1000 nM (sheet 'Samples'); n = 1"}, "CDK17": {"system": "CDK17", "set-up": "species or system human, MV4-11 + K-562 + COLO205 + SK-N-BE2 + OVCAR-8", "conditions": "read-out: apparent Kd; compound concentrations:100 nM and 1000 nM (sheet 'Samples'); n = 1"}, "CDK2": {"system": "CDK2", "set-up": "species or system human, MV4-11 + K-562 + COLO205 + SK-N-BE2 + OVCAR-8", "conditions": "read-out: apparent Kd; compound concentrations:100 nM and 1000 nM (sheet 'Samples'); n = 1"}, "ERCC2": {"system": "ERCC2", "set-up": "species or system human, MV4-11 + K-562 + COLO205 + SK-N-BE2 + OVCAR-8", "conditions": "read-out: apparent Kd; compound concentrations:100 nM and 1000 nM (sheet 'Samples'); n = 1"}, "MYLK3": {"system": "MYLK3", "set-up": "species or system human, MV4-11 + K-562 + COLO205 + SK-N-BE2 + OVCAR-8", "conditions": "read-out: apparent Kd; compound concentrations:100 nM and 1000 nM (sheet 'Samples'); n = 1"}, "Q6ZSR9": {"molecular_target": "Q6ZSR9 (human, UniProt Q6ZSR9)", "sequence (Q6ZSR9 whole entry, looked up)": "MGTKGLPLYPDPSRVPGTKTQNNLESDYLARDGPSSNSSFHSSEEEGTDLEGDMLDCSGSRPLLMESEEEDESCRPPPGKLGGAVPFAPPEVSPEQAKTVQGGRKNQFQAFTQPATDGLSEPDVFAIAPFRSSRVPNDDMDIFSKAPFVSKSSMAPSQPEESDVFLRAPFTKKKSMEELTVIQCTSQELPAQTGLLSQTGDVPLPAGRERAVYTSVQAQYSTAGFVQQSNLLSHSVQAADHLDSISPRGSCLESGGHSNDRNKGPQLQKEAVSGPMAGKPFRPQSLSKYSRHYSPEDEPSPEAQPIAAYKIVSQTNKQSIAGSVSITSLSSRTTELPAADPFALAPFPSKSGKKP", "set-up": "species or system MV4-11 + K-562 + COLO205 + SK-N-BE2 + OVCAR-8", "conditions": "read-out: apparent Kd; compound concentrations:100 nM and 1000 nM (sheet 'Samples'); n = 1"}, "TTK": {"system": "TTK", "set-up": "species or system human, MV4-11 + K-562 + COLO205 + SK-N-BE2 + OVCAR-8", "conditions": "read-out: apparent Kd; compound concentrations:100 nM and 1000 nM (sheet 'Samples'); n = 1"}, "[1]": {"conditions": "compound concentrations:100 nM and 1000 nM (sheet 'Samples')"}}, "note": "Like-named read-outs stand apart in the source and are kept apart here.", "data": [{"smiles": "O=C1N=C(N[C@@H]2C[C@H]2c2ccccc2)S/C1=C\\c1ccc2ncccc2c1", "note": "[RO4915610-000]", "values": [{"measurement": "potency estimated from few doses", "setting": "CDC7", "value": 1800, "unit": "nM"}, {"measurement": "potency estimated from few doses", "setting": "CDKL5; compound concentrations: 100 nM and 1000 nM (sheet 'Samples'), CATDS: 0.100532719571443", "value": 1130, "unit": "nM"}, {"measurement": "potency estimated from few doses", "setting": "CLK1; compound concentrations: 100 nM and 1000 nM (sheet 'Samples'), CATDS: 0.12211476464111", "value": 542, "unit": "nM"}, {"measurement": "potency estimated from few doses", "setting": "CLK4; compound concentrations: 100 nM and 1000 nM (sheet 'Samples'), CATDS: 0.114770368167016", "value": 671, "unit": "nM"}, {"measurement": "potency estimated from few doses", "setting": "CSNK2A1;CSNK2A3; compound concentrations: 100 nM and 1000 nM (sheet 'Samples'), CATDS: 0.31191577539645199", "value": 61.5, "unit": "nM"}, {"measurement": "potency estimated from few doses", "setting": "CSNK2A2; compound concentrations: 100 nM and 1000 nM (sheet 'Samples'), CATDS: 0.34928398987599801", "value": 51.1, "unit": "nM"}, {"measurement": "potency estimated from few doses", "setting": "DYRK1A; compound concentrations: 100 nM and 1000 nM (sheet 'Samples'), CATDS: 0.194548178255603", "value": 154, "unit": "nM"}]}, {"smiles": "CNc1nc(-c2ccc3c(N)n[nH]c3c2)cc(N2C[C@@H](C(=O)Nc3ccccc3)CC[C@H]2C)n1", "note": "[GSK2298859A]", "values": [{"measurement": "potency estimated from few doses", "setting": "CDC42; [1]", "value": 2140, "unit": "nM"}, {"measurement": "potency estimated from few doses", "setting": "DJA1", "value": 880, "unit": "nM"}, {"measurement": "potency estimated from few doses", "setting": "PRKCQ", "value": 1800, "unit": "nM"}]}, {"smiles": "CC(=O)Nc1n[nH]c2ncc(-c3ccccc3)cc12", "note": "[SB-548492]", "values": [{"measurement": "potency estimated from few doses", "setting": "CDC42; [1]", "value": 1850, "unit": "nM"}, {"measurement": "potency estimated from few doses", "setting": "FLT3", "value": 1040, "unit": "nM"}, {"measurement": "potency estimated from few doses", "setting": "GSK3A; [1]", "value": 748, "unit": "nM"}, {"measurement": "potency estimated from few doses", "setting": "LIMK2", "value": 1150, "unit": "nM"}]}, {"smiles": "Cn1cc(C2=C(c3cccc(N)c3)C(=O)NC2=O)c2ccccc21", "note": "[RO0317471-000]", "values": [{"measurement": "potency estimated from few doses", "setting": "CDC42; compound concentrations: 100 nM and 1000 nM (sheet 'Samples'), CATDS: 0.203680819174512", "value": 1200, "unit": "nM"}, {"measurement": "potency estimated from few doses", "setting": "GSK3A; compound concentrations: 100 nM and 1000 nM (sheet 'Samples'), CATDS: 0.53179335167556496", "value": 23.5, "unit": "nM"}, {"measurement": "potency estimated from few doses", "setting": "GSK3B; compound concentrations: 100 nM and 1000 nM (sheet 'Samples'), CATDS: 0.45250345973029299", "value": 32.2, "unit": "nM"}]}, {"smiles": "CN(C)CCCC(=O)Nc1n[nH]c2nnc(-c3ccccc3)cc12.Cl", "note": "[SB-627772-A]", "values": [{"measurement": "potency estimated from few doses", "setting": "CDK16", "value": 1840, "unit": "nM"}, {"measurement": "potency estimated from few doses", "setting": "CDKL5; [1]", "value": 4.6, "unit": "nM"}, {"measurement": "potency estimated from few doses", "setting": "GSK3A; [1]", "value": 6.15, "unit": "nM"}, {"measurement": "potency estimated from few doses", "setting": "GSK3B; [1]", "value": 17.1, "unit": "nM"}]}, {"smiles": "CCN1CCC(CC(=O)Nc2n[nH]c3nnc(-c4cccc(F)c4F)cc23)CC1.O=C(O)[C@H](O)[C@@H](O)C(=O)O", "note": "[SB-698596-AC]", "values": [{"measurement": "potency estimated from few doses", "setting": "CDK16", "value": 53.3, "unit": "nM"}, {"measurement": "potency estimated from few doses", "setting": "CDK17", "value": 995, "unit": "nM"}, {"measurement": "potency estimated from few doses", "setting": "CDKL5; [1]", "value": 46.9, "unit": "nM"}, {"measurement": "potency estimated from few doses", "setting": "CLK1; [1]", "value": 693, "unit": "nM"}, {"measurement": "potency estimated from few doses", "setting": "CLK4; [1]", "value": 1420, "unit": "nM"}, {"measurement": "potency estimated from few doses", "setting": "DYRK1A; [1]", "value": 1520, "unit": "nM"}, {"measurement": "potency estimated from few doses", "setting": "GSK3A; compound concentrations: 100 nM and 1000 nM (sheet 'Samples'), CATDS: 0.61035791771228698", "value": 0.905, "unit": "nM"}, {"measurement": "potency estimated from few doses", "setting": "GSK3B; [1]", "value": 2.33, "unit": "nM"}]}, {"smiles": "NS(=O)(=O)c1ccc(N/N=C2\\C(=O)Nc3ccc(C(=O)NCc4ccncc4)cc32)cc1", "note": "[GSK300657X]", "values": [{"measurement": "potency estimated from few doses", "setting": "CDK16", "value": 486, "unit": "nM"}, {"measurement": "potency estimated from few doses", "setting": "CDK17", "value": 957, "unit": "nM"}, {"measurement": "potency estimated from few doses", "setting": "CDK2", "value": 567, "unit": "nM"}, {"measurement": "potency estimated from few doses", "setting": "CSNK2A1;CSNK2A3; [1]", "value": 1460, "unit": "nM"}, {"measurement": "potency estimated from few doses", "setting": "CSNK2A2; [1]", "value": 771, "unit": "nM"}, {"measurement": "potency estimated from few doses", "setting": "ERCC2", "value": 2250, "unit": "nM"}, {"measurement": "potency estimated from few doses", "setting": "MYLK3", "value": 1620, "unit": "nM"}, {"measurement": "potency estimated from few doses", "setting": "Q6ZSR9", "value": 2140, "unit": "nM"}, {"measurement": "potency estimated from few doses", "setting": "TTK", "value": 2100, "unit": "nM"}]}]}
